In PubChem BioAssay one finds z-score and composite z-score data, which are given here for 6 compounds.

The nature of experiment [1]: E. coli DRC41 culture turbidity changes, primary screen, E. coli filamentation inducer project, strain DRC41, OD650, 48 h (AID 1152).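 Further: E. coli MC1000 strain DRC41 lacking acrAB efflux pump and sulA.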 To be noted: E. coli DRC41 (acrAB sulA), higher = more signal, called active from +8 up or from −8 down.
The nature of experiment [2]: small-molecule binders of probe aLefty1, primary screen, biochemical, small-molecule microarray, 635/667 nm fluorescence (AID 1153).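 Further: score merges spot fluorescence with signal-to-noise ratio from the scanned slide images.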 The settings on record: higher = more signal.
The nature of experiment [3]: PSAC antagonists in infected red cells, primary screen, cell-based, P. falciparum Indochina, OD700, 1 h (AID 1154). The settings on record: P. falciparum Indochina infected RBC osmotic lysis, higher = more signal, called active from +8 up or from −8 down.
Experiment [4] is described as follows: PSAC antagonists in infected red cells, primary screen, cell-based, P. falciparum Indochina, OD700, 2 h (AID 1155).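 Further: lysis reports solute entry through the parasite surface anion channel PSAC; channel blockers reduce lysis of infected cells.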 To be noted: P. falciparum Indochina infected erythrocytes, osmotic lysis OD700; higher = more signal, called active from +8 up or from −8 down.
Experiment [5] in a line: osmotic lysis modulators in infected erythrocytes, primary screen, PSAC antagonist project, cell-based, P. falciparum Indochina, OD700, 3 h (AID 1156). To be noted: higher = more signal, called active from +8 up or from −8 down.
The nature of experiment [6]: PSAC antagonists in infected red cells, primary screen, cell-based, P. falciparum Indochina, OD700, 18 h (AID 1157). The settings on record: P. falciparum Indochina infected erythrocytes, osmotic lysis OD700, 18 h; higher = more signal, called active from +8 up or from −8 down.
Experiment [7] in a line: modulators of S6 phosphorylation in cells, primary screen, cell-based, A549, cytoblot, luminescence, serum-stimulated (AID 1158).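 Further: serum-stimulated A549 lung adenocarcinoma cells; signal is phosphorylated S6 detected by cytoblot immunostaining with HRP secondary.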 To be noted: A549 phospho-S6 cytoblot, 5 h, higher = more signal.
Experiment [8] addresses NADPH oxidase 2 (Homo sapiens) (UniProt P04839). Kind of experiment: NOX2-dependent H2O2 signal modulators, primary screen, NOX inhibitor project, cell-based, HEK293-NOX2, PMA-stimulated, Amplex Red fluorescence (AID 1159). Further: test concentration not given here. The settings on record: 45 min, higher = more signal, called active from +8 up or from −8 down.
The target in experiment [9] is NADPH oxidase 4 (Homo sapiens) (UniProt Q9NPH5). Kind of experiment: NOX4-dependent H2O2 signal modulators, primary screen, NOX inhibitor project, cell-based, HEK293-NOX4, tetracycline-induced, Amplex Red fluorescence (AID 1160). To be noted: 45 min, higher = more signal, called active from +8 up or from −8 down.
Chain of NADPH oxidase 4 (Homo sapiens) (Q9NPH5 whole entry, looked up): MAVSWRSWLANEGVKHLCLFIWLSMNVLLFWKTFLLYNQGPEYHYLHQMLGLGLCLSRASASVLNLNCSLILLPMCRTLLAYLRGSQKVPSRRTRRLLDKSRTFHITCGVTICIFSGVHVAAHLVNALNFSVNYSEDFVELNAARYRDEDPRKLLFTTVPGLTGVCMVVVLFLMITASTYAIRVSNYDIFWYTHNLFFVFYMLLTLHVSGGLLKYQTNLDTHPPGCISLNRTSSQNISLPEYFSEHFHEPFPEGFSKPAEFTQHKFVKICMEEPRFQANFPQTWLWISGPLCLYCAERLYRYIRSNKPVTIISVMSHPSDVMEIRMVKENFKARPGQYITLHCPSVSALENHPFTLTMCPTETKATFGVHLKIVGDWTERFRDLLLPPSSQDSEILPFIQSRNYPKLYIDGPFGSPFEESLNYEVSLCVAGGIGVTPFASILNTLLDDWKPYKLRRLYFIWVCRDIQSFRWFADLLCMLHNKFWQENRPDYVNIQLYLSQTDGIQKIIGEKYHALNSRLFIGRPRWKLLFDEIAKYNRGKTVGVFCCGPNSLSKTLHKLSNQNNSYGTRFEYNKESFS
Experiment [10] addresses NADPH oxidase 5 (Homo sapiens) (UniProt Q96PH1). Put plainly: NOX5-dependent H2O2 signal modulators, primary screen, NOX inhibitor project, cell-based, HEK293-NOX5, Amplex Red fluorescence (AID 1161). To be noted: HEK293-NOX5, ionomycin, 45 min, higher = more signal.
A short description of experiment [11]: A549 cell viability effects, profiling panel, calcein-AM fluorescence, 48 h, basal (AID 1162). Further: test concentration not given here. The settings on record: higher = more signal.
The nature of experiment [12]: adipocyte viability effects, profiling panel, cell-based, 3T3-L1 adipocytes, calcein-AM fluorescence, 48 h, basal (AID 1163). Further: test concentration not given here. The settings on record: 3T3-L1 adipocytes viability, higher = more signal.
The nature of experiment [13]: HepG2 cell viability effects, profiling panel, calcein-AM fluorescence, 48 h, basal (AID 1164). Further: test concentration not given here. To be noted: higher = more signal.
The nature of experiment [14]: MM1S cell viability effects, profiling panel, calcein-AM fluorescence, 48 h, basal (AID 1165).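 Further: viability of MM1S multiple myeloma cells under basal unstimulated conditions; test concentration not given here.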 To be noted: higher = more signal.
Experiment [15] is described as follows: basal RPMI8226 viability, no added stimulus, profiling panel, cell-based, calcein-AM fluorescence, 48 h, PK04 Diversity Set (AID 1166).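 Further: cells grown under basal conditions without added stimulus; test concentration not given here.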 To be noted: RPMI8226 myeloma viability, higher = more signal.
A short description of experiment [16]: basal HepG2 mitochondrial membrane potential changes, profiling panel, cell-based, JC-1 fluorescence, 24 h, 100 nL compound (AID 1167). Further: test concentration not given here. To be noted: higher = more signal.
Experiment [17] is described as follows: basal 3T3-L1 adipocyte mitochondrial potential changes, profiling panel, cell-based, JC-1 fluorescence, 3T3-L1 adipocytes, 24 h, 100 nL compound (AID 1168). Further: test concentration not given here. The settings on record: JC-1 mitochondrial fluorescence, higher = more signal, called active from +8 up or from −8 down.
A short description of experiment [18]: basal RPMI8226 mitochondrial membrane potential changes, profiling panel, cell-based, JC-1 fluorescence, 24 h, 100 nL compound (AID 1169). Further: test concentration not given here. To be noted: RPMI8226 myeloma, JC-1 mitochondrial potential fluorescence, higher = more signal.
Experiment [19] in a line: basal MM1S mitochondrial membrane potential changes, profiling panel, cell-based, JC-1 fluorescence, 24 h, 100 nL compound (AID 1170). Further: test concentration not given here. To be noted: higher = more signal.
Experiment [20] can be described thus: A549 lung cancer cell viability effects, profiling panel, resazurin fluorescence, 24 h, PK04 Diversity Set (AID 1171). Further: test concentration not given here. The settings on record: higher = more signal, called active from +8 up or from −8 down. (The colour change of resazurin is a common sign of viable cells or microbes.)

Structures are written as SMILES. Activity calls are given as the source filed them.

Chain of NADPH oxidase 5 (Homo sapiens) (Q96PH1 whole entry, looked up): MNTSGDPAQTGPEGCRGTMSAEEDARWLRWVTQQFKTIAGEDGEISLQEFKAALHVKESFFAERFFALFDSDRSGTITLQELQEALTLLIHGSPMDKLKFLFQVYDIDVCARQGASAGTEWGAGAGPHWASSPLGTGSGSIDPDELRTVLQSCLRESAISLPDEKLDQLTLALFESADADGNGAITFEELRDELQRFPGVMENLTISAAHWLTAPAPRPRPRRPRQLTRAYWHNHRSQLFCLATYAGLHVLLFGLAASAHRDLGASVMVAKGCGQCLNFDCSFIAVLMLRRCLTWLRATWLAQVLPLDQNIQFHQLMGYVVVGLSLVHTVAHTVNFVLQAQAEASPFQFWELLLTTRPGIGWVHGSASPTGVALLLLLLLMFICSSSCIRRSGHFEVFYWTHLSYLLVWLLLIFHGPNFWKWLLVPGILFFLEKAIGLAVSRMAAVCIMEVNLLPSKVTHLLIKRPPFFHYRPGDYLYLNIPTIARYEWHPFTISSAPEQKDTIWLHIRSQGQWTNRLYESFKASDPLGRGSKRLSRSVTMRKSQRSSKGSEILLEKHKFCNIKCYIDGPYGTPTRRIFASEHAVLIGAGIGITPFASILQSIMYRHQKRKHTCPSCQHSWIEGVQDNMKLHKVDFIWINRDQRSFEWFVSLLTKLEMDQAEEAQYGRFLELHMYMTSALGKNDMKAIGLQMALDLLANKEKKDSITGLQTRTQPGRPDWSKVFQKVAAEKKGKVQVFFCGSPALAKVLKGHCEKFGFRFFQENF
Chain of NADPH oxidase 2 (Homo sapiens) (P04839 whole entry, looked up): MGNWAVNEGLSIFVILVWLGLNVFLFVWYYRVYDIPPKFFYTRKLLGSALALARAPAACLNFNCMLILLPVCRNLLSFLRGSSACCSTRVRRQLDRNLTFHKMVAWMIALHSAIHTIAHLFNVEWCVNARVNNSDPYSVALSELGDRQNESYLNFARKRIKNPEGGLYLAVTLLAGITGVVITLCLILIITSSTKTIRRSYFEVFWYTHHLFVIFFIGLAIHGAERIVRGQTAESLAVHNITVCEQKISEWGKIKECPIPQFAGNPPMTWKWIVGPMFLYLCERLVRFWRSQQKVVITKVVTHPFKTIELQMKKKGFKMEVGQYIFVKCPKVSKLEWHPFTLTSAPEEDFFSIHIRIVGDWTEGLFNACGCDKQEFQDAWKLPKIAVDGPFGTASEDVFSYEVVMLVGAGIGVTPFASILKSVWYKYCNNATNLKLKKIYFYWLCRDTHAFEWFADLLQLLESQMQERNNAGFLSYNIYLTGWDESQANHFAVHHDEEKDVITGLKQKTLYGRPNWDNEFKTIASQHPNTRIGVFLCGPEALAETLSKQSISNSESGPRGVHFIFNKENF

As to `CCOC(=O)C1=CCC(c2ccc(C#N)cc2)N(S(=O)(=O)c2ccc(C)cc2)C1` (stereo not given), the z-score in experiment [1] was 0.26 (inactive); in experiment [3], 5.29 (inactive); in [4], 1.12 (inactive); in [5], 0.632 (inactive); in [6], 0.557 (inactive); in experiment [7] it was -0.118. Moreover, the z-score was 0.292 (inactive) in [8]; 0.62 (inactive) in experiment [9]; -0.303 in experiment [10]; -1.14 in [11]; -0.68 in [12]; 0.109 in experiment [13]. Also, the z-score in experiment [14] is -0.548; in experiment [15] it was -0.741; in experiment [16], -0.259; in experiment [17], 0.345 (inactive); in [18], -0.516; in experiment [19], -1.71. Further, the z-score in [20] was -0.343 (inactive). In [2], this compound had a composite z-score of 0.262.
Regarding `CN(C)C(=O)[C@]1(CCC(=O)OC(C)(C)C)N=C(c2ccc(OCCCO)cc2)O[C@@H]1c1ccccc1N=[N+]=[N-]`, the z-score is 0.761 (inactive) in [1]; 31 (active) in experiment [3]; 29.8 (active) in experiment [4]; 1.37 (inactive) in experiment [5]; 2.34 (inactive) in [6]; -0.294 in [7]. Also, the z-score in experiment [8] is -4.53 (inactive); in experiment [9], -0.32 (inactive); in experiment [10], -1.98; in experiment [11], 0.0413; in experiment [12], 0.473; in experiment [13] it was 0.333. In addition, the z-score in experiment [14] was -0.629; in experiment [15], 0.0141; in [16] it was 2.25; in experiment [17], 2.52 (inactive); in experiment [18] it was -0.568; in experiment [19], -0.325. The z-score in experiment [20] is 1.84 (inactive). The composite z-score in [2] came to 1.33.
Regarding `C=CCOC(=O)[C@@H]1[C@H]2C(=O)O[C@H](c3ccccc3)[C@H](c3ccccc3)N2[C@H](c2ccc(OCCOC(=O)[C@@H]3C[C@@H]4C(=O)N[C@@H](Cc5ccccc5)C(=O)N4[C@@H]3c3cccc(OCCO)c3)cc2)[C@@]12C(=O)Nc1ccc(I)cc12`, the z-score is 0.264 (inactive) in experiment [1]; 9.36 (active) in experiment [3]; 2.8 (inactive) in experiment [4]; 2.09 (inactive) in [5]; 1.31 (inactive) in experiment [6]; -0.479 in [7]. The z-score in [8] is 1.03 (inactive); in experiment [9] it was -1.02 (inactive); in experiment [10], 0.727; in experiment [11], -1.15; in [12], 0.185; in experiment [13] it was -0.0074. The z-score was 0.359 in experiment [14]; -1.1 in experiment [15]; -1.57 in experiment [16]; 0.235 (inactive) in experiment [17]; -0.505 in experiment [18]; -1.14 in [19]. The z-score in experiment [20] is 0.789 (inactive). Also, the composite z-score in experiment [2] was 0.706.
In the case of `O=C1OCCC=C[C@H]2OC34C=CCN(Cc5ccccc5)C(=O)[C@H]3N(CCCO)C(=O)[C@@H]4C12` (stereo not given in full), the z-score in [1] was 2.94 (inactive); in experiment [3] it was 0.64 (inactive); in [4], -0.306 (inactive); in experiment [5], 0.739 (inactive); in experiment [6], -0.996 (inactive); in experiment [7], 0.84. For the same compound, the z-score in experiment [8] is -1.96 (inactive); in experiment [9], -2.93 (inactive); in experiment [10], -3.28; in experiment [11] it was 0.577; in [12], 1.66; in experiment [13], -1.04. In addition, the z-score is 0.0832 in experiment [14]; -0.0189 in experiment [15]; 0.161 in experiment [16]; -0.282 (inactive) in experiment [17]; 0.798 in [18]; -0.559 in experiment [19]. Also, the z-score in [20] is 0.233 (inactive). Also, in experiment [2], the composite z-score is -0.101.
Consider `CC(C)c1ccc(NN2C(C(O)c3c(F)cccc3Cl)C=CC3C(=O)N(c4ccccc4)C(=O)C32)cc1` (stereo not given), for which the z-score is -2.03 (inactive) in experiment [1]; 2.86 (inactive) in experiment [3]; 1.18 (inactive) in [4]; 1.12 (inactive) in [5]; 1.02 (inactive) in experiment [6]; -1.02 in [7]. In addition, the z-score in [8] is -1.38 (inactive); in experiment [9], -5.38 (inactive); in [10], -4.14; in experiment [11], -0.755; in experiment [12] it was 0.205; in [13] it was -0.314. Further, the z-score in [14] is -0.414; in experiment [15], -1.32; in experiment [16], -2.03; in experiment [17] it was -2.25 (inactive); in experiment [18] it was -0.738; in [19], 0.584. In experiment [20], the z-score was -1.71 (inactive). In experiment [2], the composite z-score was 1.22.
On to `COCC1=C2[C@@H](CCc3ccccc3)OB(O)C[C@@H]2[C@@H]2C(=O)N(Cc3ccccc3)C(=O)[C@@H]2C1`, for which the z-score is -0.536 (inactive) in experiment [1]; 1.75 (inactive) in [3]; -0.0799 (inactive) in experiment [4]; -0.558 (inactive) in [5]; 0.0831 (inactive) in [6]; 0.533 in [7]. The z-score in experiment [8] was -0.0858 (inactive); in experiment [9], 0.552 (inactive); in experiment [10], 0.974; in experiment [11], 0.0476; in experiment [12], 0.873; in experiment [13], 0.128. Moreover, the z-score is -1.51 in experiment [14]; -0.138 in experiment [15]; -1.59 in [16]; -0.897 (inactive) in [17]; -0.812 in [18]; 0.24 in [19]. The z-score in experiment [20] was 0.21 (inactive). In [2], the composite z-score was -0.0573.
